Experimental data as given in PubChem BioAssay (NCATS).
Inconclusive results are not listed. Active and inactive are the calls of the source. Calls come from the whole dose curve; as a rule, active = well fitted cell-killing curve with a large enough effect; inconclusive = small, poorly fitted or top-dose-only effect, or effect the other way; inactive = flat fitted curve, though single readings scatter.

System: JEG-3
Test: Primary qHTS to identify gynecologic anti-cancer compounds using libraries of approved drugs and bioactive compounds (AID 1345084); note: nearly all actives have a fitted effect of over 55% in size
Conditions: Gynecologic cancer cell panel viability, ATPlite luminescence, 48 h; series mostly up to 57.5 µM; activity change, negative = cytotoxicity: at the top concentration
How it was run: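 Cells, 1,000 per well, were allowed to settle for 16 h at 37 C before compound addition. Five concentrations were tested for 48 h, and viability was read by ATPlite luminescence after 15 min at room temperature.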
% is set by controls: 0 for no effect and ±100 for the full control effect.

Row | SMILES | activity change, negative = cytotoxicity
1 | C1CN2CCC1CC2 | 0.272% (inactive)
2 | CCC1(CC)C(=O)NC(=O)NC1=O | -0.481% (inactive)
3 | CC(C)(C)OC(=O)c1ncn2c1[C@@H]1CCCN1C(=O)c1c(Br)cccc1-2 | -1.58% (inactive)
4 | CN1C(=O)CN=C(c2ccccc2)c2cc([N+](=O)[O-])ccc21 | 5.5% (inactive)
5 | CCOC(=O)C(c1c(O)c2ccccc2oc1=O)c1c(O)c2ccccc2oc1=O | 2.7% (inactive)
6 | CNC(C)Cc1ccccc1OC (stereo not given) | 18.6% (inactive)
7 | ClCc1cccc(Cl)c1 | -1.8% (inactive)
8 | CC(CC(C(N)=O)(c1ccccc1)c1ccccc1)N(C)C (stereo not given) | 7.53% (inactive)
9 | CC1Sc2c(C(=O)O)c(=O)c3cc(F)c(N4CCNCC4)cc3n21 (stereo not given) | -11.8% (inactive)
10 | O=C(CBr)Nc1ccc(Cl)cc1C(=O)c1ccccc1F | 2.87% (inactive)
11 | COP(=O)(OC)C(O)C(Cl)(Cl)Cl (stereo not given) | 5.87% (inactive)
12 | C[C@H]1CNCCc2ccc(Cl)cc21 | -1.36% (inactive)
13 | COc1cc(N)c(Cl)cc1C(=O)NC1CN2CCC1CC2 (stereo not given) | 1.99% (inactive)
14 | COC(=O)C1=CCCN(C)C1 | 9.14% (inactive)
15 | C[C@@H]1CN(C2CCC(C#N)(c3ccc(F)cc3)CC2)CC[C@]1(C(=O)O)c1ccccc1 (stereo not given in full) | -2.45% (inactive)
16 | CCOC(=O)NC(O)C(Cl)(Cl)Cl (stereo not given) | -15.5% (inactive)
17 | OC(O)C(Cl)(Cl)Cl | 6.08% (inactive)
18 | ClCCCN1CCN(c2cccc(Cl)c2)CC1 | 7.13% (inactive)
19 | C#C[C@]1(O)C=C[C@H]2[C@@H]3CCC4=CC(=O)CC[C@@H]4[C@H]3CC[C@@]21CC | 5.99% (inactive)
20 | O=c1[nH]c2cc(Cl)ccc2n1C1CCNCC1 | -0.32% (inactive)

Row | SMILES | activity change, negative = cytotoxicity
21 | O=C(O)Cc1ccccc1 | -1.61% (inactive)
22 | CC(C)(O)C(Cl)(Cl)Cl | -2.25% (inactive)
23 | C[N+]1(CCC(C(N)=O)(c2ccccc2)c2ccccc2)CCCCC1 | 0.593% (inactive)
24 | CCc1ccc(C2CCNCC2)cc1 | 4.62% (inactive)
25 | C[C@]12CC[C@H]3[C@@H](CCC4=CC(=O)CC[C@@H]43)[C@@H]1CC[C@@H]2O | -2.22% (inactive)
26 | Cc1ccc(N=CN(C)C=Nc2ccc(C)cc2C)c(C)c1 | -11.7% (inactive)
27 | COP(=O)(OC)OC=C(Cl)Cl | -21.5% (inactive)
28 | CCN1CCCC1CNC(=O)C(O)(c1ccccc1)c1ccccc1 (stereo not given) | -1.73% (inactive)
29 | CN(C)C(=O)Oc1cc(OC(=O)N(C)C)cc(C(O)CNC(C)(C)C)c1 (stereo not given) | -6.4% (inactive)
30 | O=C1CN2CCOC2(c2ccccc2Cl)c2cc(Cl)ccc2N1 (stereo not given) | 1.05% (inactive)
31 | COP(=S)(OC)Oc1ccc(Sc2ccc(OP(=S)(OC)OC)cc2)cc1 | 0.441% (inactive)
32 | O=C(O)c1nn(Cc2ccc(Cl)cc2Cl)c2ccccc12 | 11% (inactive)
33 | COCC(=O)N(c1c(C)cccc1C)C(C)C(=O)OC (stereo not given) | 5.29% (inactive)
34 | NC(=O)OCCCc1ccccc1 | 3.61% (inactive)
35 | CCN(CC)CCOC(=O)C(C)(c1ccccc1)c1ccccc1 | 17.5% (inactive)
36 | CCOP(=S)(OCC)O/N=C(\C#N)c1ccccc1 | 7.34% (inactive)
37 | O=C(CCCCl)c1ccc(F)cc1 | -0.0382% (inactive)
38 | C[N+]1(C)[C@@H]2CC[C@H]1CC(OC(=O)C(CO)c1ccccc1)C2 (stereo not given in full) | 14.2% (inactive)
39 | CC1=C2[C@H]3OC(=O)[C@@H](C)[C@@H]3CC[C@@]2(C)C=CC1=O | 2.65% (inactive)
40 | Sc1ccccc1Cl | 13.3% (inactive)
